# In PubChem BioAssay (NCI):
# The panel holds about 79,000 compounds, 15% with a hit somewhere; the sample as a whole holds those more often. Unmarked numbers belong to inactive results. Calls of active or inactive are those of the source. Cut-off read from the data, not from the text of the source: active = growth inhibition above about 70%; inactive = the rest.
# Columns and labels:
# [1] = NCI Yeast Anticancer Drug Screen. Data for the rad50 strain (AID 155);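 note: 0% = growth of vehicle-only cultures of the same strain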; conditions: S. cerevisiae rad50 strain growth inhibition, hits give high values
# In short: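 Yeast carrying a defined DNA repair defect were exposed to test compounds, and growth was compared with vehicle-treated controls to give percent inhibition.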
# [2] = NCI Yeast Anticancer Drug Screen. Data for the mec2-1 strain (AID 157); conditions: S. cerevisiae mec2-1 strain, hits give high values
# In short: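 Strain: mec2-1 (DNA repair/cell cycle alteration). Compound exposure, then growth measured; inhibition expressed relative to vehicle.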
# [3] = NCI Yeast Anticancer Drug Screen. Data for the sgs1 mgt1 strain (AID 161);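 note: 0% = growth of cultures given vehicle only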; conditions: S. cerevisiae sgs1 mgt1 strain, hits give high values
# In short: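 Mutant yeast exposed to compound; growth scored against vehicle-only wells.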
# [4] = NCI Yeast Anticancer Drug Screen. Data for the cln2 rad14 strain (AID 165);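 note: 0% = growth equal to vehicle treated cultures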; conditions: S. cerevisiae cln2 rad14 strain, hits give high values
# In short: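 Compounds are applied to the cln2 rad14 yeast strain, and growth is then compared with that of vehicle-treated cultures to give inhibition.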
# [5] = NCI Yeast Anticancer Drug Screen. Data for the bub3 strain (AID 167); conditions: S. cerevisiae bub3 mutant strain, hits give high values
# In short: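 Compounds were applied to a genetically altered yeast strain carrying a cell-cycle control defect. Growth inhibition was scored against vehicle-treated controls.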
# [6] = NCI Yeast Anticancer Drug Screen. Data for the mlh1 rad18 strain (AID 175); conditions: S. cerevisiae mlh1 rad18 strain growth inhibition, hits give high values
# In short: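 Read-out is yeast growth inhibition, calculated against vehicle-only controls. The compound was applied to a strain engineered with DNA damage repair alterations.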
# [7] = at 5.0 µM (retest, dose inferred, filed as 0.5)
# [8] = at 50.0 µM (retest, dose inferred, filed as 5.0)
SMILES,"growth inhibition [1, 7]","growth inhibition [1, 8]",growth inhibition ([1]; at 50.0 µM),"growth inhibition [2, 7]","growth inhibition [2, 8]",growth inhibition ([2]; at 50.0 µM),"growth inhibition [3, 7]","growth inhibition [3, 8]",growth inhibition ([3]; at 50.0 µM),"growth inhibition [4, 7]","growth inhibition [4, 8]",growth inhibition ([4]; at 50.0 µM),"growth inhibition [5, 7]","growth inhibition [5, 8]",growth inhibition ([5]; at 50.0 µM),"growth inhibition [6, 7]","growth inhibition [6, 8]",growth inhibition ([6]; at 50.0 µM)
COc1ccc(CCN2C(=O)C(=O)N(C3CCCCC3)C2=O)cc1OC,-1%,2%,75.4% (active),-1%,0%,11.9%,-3%,-3%,26.9%,-2%,0%,12.8%,-2%,-5%,34.1%,-6%,-8%,38.4%
CN(C)C(=S)SN(C)C(=O)Nc1ccccc1,-5%,96% (active),70.3% (active),-7%,96% (active),73% (active),-6%,96% (active),94% (active),-13%,95% (active),-9%,-4%,95% (active),92.2% (active),-3%,96% (active),86.1% (active)
Nc1ccc(Oc2ccccc2)cc1,2%,38%,67.5%,-3%,7%,33.9%,-9%,37%,75.6% (active),-1%,1%,1.2%,0%,-18%,25.4%,-3%,28%,54.8%
CC1(C)CNCC(C)(OCc2ccccc2)C(=O)NC(C)(C)CNCC(C)(OCc2ccccc2)C(=O)N1 (stereo not given),-6%,-19%,-1.9%,-15%,-8%,-3.4%,-8%,7%,-20.9%,-15%,-5%,31.5%,-10%,3%,-68.2%,-10%,6%,-10.4%
CC(Nc1ccc(S(=O)(=O)Nc2ncccn2)cc1)c1ccc2cccnc2c1O (stereo not given),38%,99% (active),99.5% (active),2%,99% (active),99.5% (active),11%,99% (active),98.5% (active),19%,99% (active),96.7% (active),11%,99% (active),99.3% (active),14%,98% (active),99.2% (active)
CN(NC(=O)/C(=C\c1ccco1)NC(=O)c1ccccc1)c1cn[nH]c(=O)c1Cl,9%,36%,86.2% (active),-9%,13%,83.4% (active),-2%,6%,87.8% (active),7%,13%,62.7%,-10%,27%,90.6% (active),-6%,47%,93.5% (active)
O=C(O)Cc1cccc(O)c1,0%,-3%,10.5%,3%,-1%,41.9%,-3%,-4%,-1.9%,-8%,1%,35.1%,-1%,1%,5.8%,0%,-3%,-0.1%
CC12CCC3C(CCC4CC(O)CCC43C)C1CC1C2=NOC1O (stereo not given),0%,99% (active),25.8%,-2%,99% (active),18.2%,0%,99% (active),72.2% (active),-8%,99% (active),21%,-3%,99% (active),73% (active),-1%,99% (active),56.7%
Oc1c(Br)cc(Br)cc1C=Nc1ccc(Br)cc1,68%,98% (active),80.8% (active),55%,99% (active),91.5% (active),72% (active),98% (active),89.6% (active),44%,99% (active),89.2% (active),73% (active),99% (active),89% (active),88% (active),98% (active),87.1% (active)
C=CCCCCCCCCC(=O)OCC=C,0%,4%,-2.1%,6%,3%,-18.1%,4%,9%,16.4%,0%,0%,26.6%,-3%,-4%,10.9%,-2%,-1%,9.2%
